The source of these data is ChEMBL document CHEMBL4513146, “CO-ADD screening of Karazin Kharkiv National University (Ukraine) compounds”.

Measured potencies and affinities stand elsewhere.

One experiment relates to Staphylococcus aureus. The settings on record: Concentration 32 ug.mL-1;; ASSAY_TEST Inhibition of Bacterial Growth; detection method Absorption (OD600); MEDIA CAMHB; plate type 384well; NBS; CORNING #3640; time 18 hr.
Consider `Cc1ccc(Sc2nccn3c(=O)n(CC(=O)Nc4ccc(Br)cc4C)nc23)c(C)c1`, for which the Inhibition was -15.15%.
Same read-out and setting: for `COc1cccc(CSc2nnc3c(=O)n(-c4ccccc4OC)ccn23)c1` the value was -2.45%.
On to `Cc1cc2nn(CC(=O)Nc3ccc(F)c(F)c3)c(=O)n2c(Nc2ccc(C)c(F)c2)n1`, for which the Inhibition turned out to be 7.73%.
The same measure, in the same setting: to `CCOc1ccccc1NC(=O)Cn1nc2c3cc(-c4ccc(Cl)cc4)nn3ccn2c1=O` belongs 6.48%.
Take `O=C(Cn1nc2ccc(-c3ccc(Cl)cc3)nn2c1=O)N1CCN(c2ccc(F)cc2)CC1`: the Inhibition turned out to be 4.1%.
For `COc1ccc(CNC(=O)CSc2nnc3c4cc(-c5ccc(OC)cc5)nn4ccn23)cc1`, the Inhibition was 4.43%.
For the molecule `N#Cc1cccc(NC(=O)Cn2nc3c(Oc4ccccc4)nccn3c2=O)c1`, the Inhibition is on record as 10.16%.
Same read-out and setting: for `COc1ccccc1-n1ccn2c(SCc3ccccc3C)nnc2c1=O` the value was 16.46%; for `CCOC(=O)c1ccc(NC(=O)Cn2nc3c4cc(-c5ccc(C)cc5)nn4ccn3c2=O)cc1`, -5.61%; for `CCc1ccc(NC(=O)CSc2nnc3ccc(C(=O)Nc4cccc(F)c4)cn23)cc1`, 9.49%.
With `COc1ccc(NC(=O)Cn2nc3c4c5c(sc4ncn3c2=O)CCCC5)cc1`, the Inhibition worked out at 2.3%.
Still for that read-out and setting: for `Cc1cc2nn(CC(=O)Nc3ccc(F)cc3C)c(=O)n2c(Nc2ccc(F)cc2)n1` the value was 9.22%.
With `COc1ccc(N2CCN(C(=O)Cn3nc4c(Oc5cccc(C)c5C)nccn4c3=O)CC2)cc1`, the Inhibition was 7.43%.
Regarding `Cc1cc2nn(CC(=O)Nc3ccccc3F)c(=O)n2c(Nc2ccc(F)c(C)c2)n1`, the Inhibition is reported as 11.73%.
Take `COc1ccccc1N1CCN(C(=O)Cn2nc3c(Sc4cccc(C)c4)nccn3c2=O)CC1`: the Inhibition came to 5.8%.
The same measure, in the same setting: for `COc1ccccc1NC(=O)Cn1nc2c(SCc3ccccc3)nccn2c1=O` the value was -5.43%.
On the same count and under the same terms, to `N#Cc1cccc(Cn2nc3ccc(S(=O)(=O)N4CCCCCC4)cn3c2=O)c1` belongs 10.44%.
In the case of `O=C(Cn1nc2c(Sc3ccccc3)nccn2c1=O)Nc1ccc(Br)cc1F`, the Inhibition was found to be 5.84%.
Regarding `O=C(Cn1nc2c3cc(F)ccc3ncn2c1=O)Nc1ccc2c(c1)OCO2`, the Inhibition came to 5.65%.
Take `CC(C)c1ccc(N(Cc2ccccc2F)S(=O)(=O)c2cccn3cnnc23)cc1`: the Inhibition was 2.39%.
Turning to `CCCc1ccc(S(=O)(=O)Nc2ccc3nncn3n2)cc1`, the Inhibition is given as 16.11%.
The same measure, in the same setting: for `Cc1ccc(NC(=O)Cn2nc3c4c5c(sc4ncn3c2=O)CCCC5)cc1C` the value was 0.13%; for `CSc1ccc(CNC(=O)Cn2nc3c(Oc4ccccc4)nccn3c2=O)cc1`, 10.07%; for `Cc1ccc(NC(=O)Cn2nc3c4cc(-c5ccc(Cl)cc5)nn4ccn3c2=O)cc1C`, 10.49%.
The same measure, in the same setting: for `Cc1ccc(Sc2nccn3c(=O)n(CC(=O)Nc4ccccc4C)nc23)c(C)c1` the value was -3.06%; for `COc1ccc(-c2cc3c4nn(CC(=O)Nc5cccc(C(C)=O)c5)c(=O)n4ccn3n2)cc1`, -6.93%; for `COC(=O)c1sccc1NC(=O)CSc1nc2ccccc2n2c(C)nnc12`, 17.15%.
Same read-out and setting: for `CC(C)Sc1ccc2nn(CC(=O)Nc3ccc(Cl)cc3F)c(=O)n2n1` the value was 9.58%; for `Cc1cc2nn(CC(=O)Nc3ccc(C)c(F)c3)c(=O)n2c(Nc2ccc(C)c(F)c2)n1`, 6.9%; for `O=C(Cn1nc2c3cc(-c4ccc(Cl)cc4)nn3ccn2c1=O)Nc1ccc2c(c1)OCO2`, 8.69%.
As to `N#CCSc1nnc2c(=O)n(-c3ccc(Br)cc3)ccn12`, the Inhibition is 14.93%.
For `Cc1cc(C)cc(Nc2nc(C)cc3nn(CC(=O)Nc4ccccc4)c(=O)n23)c1`, the Inhibition is 4.32%.
Still for that read-out and setting: for `COc1ccccc1CNC(=O)CSc1nnc2c3cc(-c4ccc(C)cc4)nn3ccn12` the value was -5.58%.
Consider `O=C(CSc1nnc2ccc(C(=O)Nc3cccc(F)c3)cn12)Nc1ccc(F)c(F)c1`, for which the Inhibition is recorded as 8.43%.
The same measure, in the same setting: for `COc1cc(OC)c(NC(=O)Cn2nc3c(Sc4ccc(C)cc4C)nccn3c2=O)cc1Cl` the value was -8.98%; for `CC(C)c1nnc2c(SCC(=O)Nc3ccc4c(c3)OCO4)nc3ccccc3n12`, -0.91%; for `O=C(Cn1nc2ccc(SC3CCCCC3)nn2c1=O)Nc1ccc2c(c1)CCC2`, 4.8%.
Turning to `Cc1cc(C)cc(NC(=O)Cn2nc3c(N4CCCC4)nccn3c2=O)c1`, the Inhibition is 12.35%.
Consider `O=C(Cn1nc2ccc(Sc3cccc(F)c3)nn2c1=O)NCc1ccc(C(F)(F)F)cc1`, for which the Inhibition was determined as 12.64%.

For another experiment, the system named is Escherichia coli. The settings on record: Concentration 32 ug.mL-1;; ASSAY_TEST Inhibition of Bacterial Growth; detection method Absorption (OD600); MEDIA CAMHB; plate type 384well; NBS; CORNING #3640; time 18 hr.
In the case of `Cc1ccc(Sc2nccn3c(=O)n(CC(=O)Nc4ccc(Br)cc4C)nc23)c(C)c1`, the Inhibition is given as -16.85%.
On to `COc1cccc(CSc2nnc3c(=O)n(-c4ccccc4OC)ccn23)c1`, for which the Inhibition is listed as 1.01%.
On to `Cc1cc2nn(CC(=O)Nc3ccc(F)c(F)c3)c(=O)n2c(Nc2ccc(C)c(F)c2)n1`, for which the Inhibition is -3.04%.
Still for that read-out and setting: to `CCOc1ccccc1NC(=O)Cn1nc2c3cc(-c4ccc(Cl)cc4)nn3ccn2c1=O` belongs 1.3%.
Turning to `O=C(Cn1nc2ccc(-c3ccc(Cl)cc3)nn2c1=O)N1CCN(c2ccc(F)cc2)CC1`, the Inhibition was -5.18%.
Still for that read-out and setting: to `COc1ccc(CNC(=O)CSc2nnc3c4cc(-c5ccc(OC)cc5)nn4ccn23)cc1` belongs 0.23%; to `N#Cc1cccc(NC(=O)Cn2nc3c(Oc4ccccc4)nccn3c2=O)c1`, -2.65%.
Regarding `COc1ccccc1-n1ccn2c(SCc3ccccc3C)nnc2c1=O`, the Inhibition is -2.58%.
Turning to `CCOC(=O)c1ccc(NC(=O)Cn2nc3c4cc(-c5ccc(C)cc5)nn4ccn3c2=O)cc1`, the Inhibition is on record as -8.93%.
`CCc1ccc(NC(=O)CSc2nnc3ccc(C(=O)Nc4cccc(F)c4)cn23)cc1`: the Inhibition is -4.13%.
Same read-out and setting: for `COc1ccc(NC(=O)Cn2nc3c4c5c(sc4ncn3c2=O)CCCC5)cc1` the value was -5.34%; for `Cc1cc2nn(CC(=O)Nc3ccc(F)cc3C)c(=O)n2c(Nc2ccc(F)cc2)n1`, -3.34%; for `COc1ccc(N2CCN(C(=O)Cn3nc4c(Oc5cccc(C)c5C)nccn4c3=O)CC2)cc1`, -1.11%.
The same measure, in the same setting: for `Cc1cc2nn(CC(=O)Nc3ccccc3F)c(=O)n2c(Nc2ccc(F)c(C)c2)n1` the value was -0.72%.
The same measure, in the same setting: for `COc1ccccc1N1CCN(C(=O)Cn2nc3c(Sc4cccc(C)c4)nccn3c2=O)CC1` the value was -4.78%; for `COc1ccccc1NC(=O)Cn1nc2c(SCc3ccccc3)nccn2c1=O`, -12.47%.
Consider `N#Cc1cccc(Cn2nc3ccc(S(=O)(=O)N4CCCCCC4)cn3c2=O)c1`, for which the Inhibition was -2.41%.
As for `O=C(Cn1nc2c(Sc3ccccc3)nccn2c1=O)Nc1ccc(Br)cc1F`, the Inhibition was -2.08%.
As for `O=C(Cn1nc2c3cc(F)ccc3ncn2c1=O)Nc1ccc2c(c1)OCO2`, the Inhibition is recorded as -3%.
The same measure, in the same setting: to `CC(C)c1ccc(N(Cc2ccccc2F)S(=O)(=O)c2cccn3cnnc23)cc1` belongs -0.79%.
On the same count and under the same terms, to `CCCc1ccc(S(=O)(=O)Nc2ccc3nncn3n2)cc1` belongs 2.74%.
The same measure, in the same setting: to `Cc1ccc(NC(=O)Cn2nc3c4c5c(sc4ncn3c2=O)CCCC5)cc1C` belongs -5.89%; to `CSc1ccc(CNC(=O)Cn2nc3c(Oc4ccccc4)nccn3c2=O)cc1`, 1.2%.
For `Cc1ccc(NC(=O)Cn2nc3c4cc(-c5ccc(Cl)cc5)nn4ccn3c2=O)cc1C`, the Inhibition is on record as 3.51%.
The same measure, in the same setting: for `Cc1ccc(Sc2nccn3c(=O)n(CC(=O)Nc4ccccc4C)nc23)c(C)c1` the value was -8.99%; for `COc1ccc(-c2cc3c4nn(CC(=O)Nc5cccc(C(C)=O)c5)c(=O)n4ccn3n2)cc1`, -6.63%; for `COC(=O)c1sccc1NC(=O)CSc1nc2ccccc2n2c(C)nnc12`, 5.14%.
The same measure, in the same setting: to `CC(C)Sc1ccc2nn(CC(=O)Nc3ccc(Cl)cc3F)c(=O)n2n1` belongs -1.02%; to `Cc1cc2nn(CC(=O)Nc3ccc(C)c(F)c3)c(=O)n2c(Nc2ccc(C)c(F)c2)n1`, -1.96%.
Still for that read-out and setting: for `O=C(Cn1nc2c3cc(-c4ccc(Cl)cc4)nn3ccn2c1=O)Nc1ccc2c(c1)OCO2` the value was 2.9%; for `N#CCSc1nnc2c(=O)n(-c3ccc(Br)cc3)ccn12`, -0.38%; for `Cc1cc(C)cc(Nc2nc(C)cc3nn(CC(=O)Nc4ccccc4)c(=O)n23)c1`, -6.45%.
For the molecule `COc1ccccc1CNC(=O)CSc1nnc2c3cc(-c4ccc(C)cc4)nn3ccn12`, the Inhibition is on record as -8.49%.
`O=C(CSc1nnc2ccc(C(=O)Nc3cccc(F)c3)cn12)Nc1ccc(F)c(F)c1`: the Inhibition is reported as 1.09%.
On the same count and under the same terms, for `COc1cc(OC)c(NC(=O)Cn2nc3c(Sc4ccc(C)cc4C)nccn3c2=O)cc1Cl` the value was -14.71%; for `CC(C)c1nnc2c(SCC(=O)Nc3ccc4c(c3)OCO4)nc3ccccc3n12`, -6.38%.
As to `O=C(Cn1nc2ccc(SC3CCCCC3)nn2c1=O)Nc1ccc2c(c1)CCC2`, the Inhibition is given as -2.69%.
Consider `Cc1cc(C)cc(NC(=O)Cn2nc3c(N4CCCC4)nccn3c2=O)c1`, for which the Inhibition is on record as -0.75%.
Turning to `O=C(Cn1nc2ccc(Sc3cccc(F)c3)nn2c1=O)NCc1ccc(C(F)(F)F)cc1`, the Inhibition is -0.57%.

A word on the Inhibition: it is the drop in the measured response relative to a control, in per cent.
